Source: PubChem
KCNQ2 pot = enhances the rat KCNQ2 potassium channel; O88943; CHO-K1 KCNQ2, FluxOR thallium flux fluorescence; hits give high values; B-score at 10 µM; 0.54% of 310,000 active;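 active means fluorescence ratio B-score at least 3 SD of library B-scores, with initial fluorescence B-score within 3 of them, cut at about 5.3 in these data; same plate scores as AID 2156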;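 further: B-score of peak minus minimum over baseline fluorescence ratio after K+ and Tl+ stimulus; positive B-score means potentiation of KCNQ2 with more thallium influx and brighter signal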
KCNQ2 block = KCNQ2 (rat) channel inhibition | O88943 | CHO-K1 KCNQ2, FluxOR thallium flux, 20 min; hits give low values | B-score at 10 µM | 1.1% of 310,000 active | AID 2156;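 active means fluorescence ratio B-score at most minus 3 library SDs, with starting brightness B-score within 2 library SDs, cut at about -5.5 in these data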
Kir21 conf inh = confirmation of mouse Kir2.1 potassium channel inhibitors. Kir2.1-expressing cells, FluxOR thallium flux fluorescence; hits give low values. 41% of 2,300 active. Tl flux remaining, % of negative control (hits give low values), % at 10 µM. shares compounds with KCNQ2 pot;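 active means Primary-screen hit whose thallium flux fell at least 3 control SD below untreated wells in both duplicates, with normal baseline fluorescence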
HEK293 Tl flux = parental HEK293 activity in Kir2.1 inhibitor counter-screen. FluxOR signal as % of negative control (100 = no effect), % at 10 µM. 19% of 2,300 active. shares compounds with KCNQ2 pot. parental HEK293 cells, FluxOR thallium flux fluorescence; 0% = unstimulated blank wells;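 active means dye signal at least 3 control SD above or below untreated wells in both duplicates, raw fluorescence within 3, either direction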;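 further: percent is based on the flux ratio of peak minus minimum fluorescence over baseline F0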
CHO-K1 Tl ctr = alters thallium flux in parental CHO-K1 cells, KCNQ2 counter-screen. activity increase over 3SD of controls, % at 10 µM. 43% of 1,200 active. AID 2282. shares compounds with KCNQ2 pot. FluxOR thallium flux fluorescence; zero = vehicle mean+3SD, 100% = vehicle-minus-blank window;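 active means signal rise of at least 3 SD above the untreated control mean, in both duplicate wells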;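 further: counter screen of KCNQ2 potentiator hits so any rise reflects channel-independent effects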
KCNQ1 pot spec = tests whether KCNQ2 potentiators also act on human KCNQ1; shares compounds with KCNQ2 pot; CHO KCNQ1 stable, FluxOR thallium flux fluorescence; beyond 3SD, as % of vehicle-control signal; activation over 3SD threshold, % at 10 µM; 28% of 1,200 active;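 active means fluorescence ratio rise of at least 3 SD of vehicle wells above their mean, in both replicate wells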
Target sequence (P51787 whole entry, looked up): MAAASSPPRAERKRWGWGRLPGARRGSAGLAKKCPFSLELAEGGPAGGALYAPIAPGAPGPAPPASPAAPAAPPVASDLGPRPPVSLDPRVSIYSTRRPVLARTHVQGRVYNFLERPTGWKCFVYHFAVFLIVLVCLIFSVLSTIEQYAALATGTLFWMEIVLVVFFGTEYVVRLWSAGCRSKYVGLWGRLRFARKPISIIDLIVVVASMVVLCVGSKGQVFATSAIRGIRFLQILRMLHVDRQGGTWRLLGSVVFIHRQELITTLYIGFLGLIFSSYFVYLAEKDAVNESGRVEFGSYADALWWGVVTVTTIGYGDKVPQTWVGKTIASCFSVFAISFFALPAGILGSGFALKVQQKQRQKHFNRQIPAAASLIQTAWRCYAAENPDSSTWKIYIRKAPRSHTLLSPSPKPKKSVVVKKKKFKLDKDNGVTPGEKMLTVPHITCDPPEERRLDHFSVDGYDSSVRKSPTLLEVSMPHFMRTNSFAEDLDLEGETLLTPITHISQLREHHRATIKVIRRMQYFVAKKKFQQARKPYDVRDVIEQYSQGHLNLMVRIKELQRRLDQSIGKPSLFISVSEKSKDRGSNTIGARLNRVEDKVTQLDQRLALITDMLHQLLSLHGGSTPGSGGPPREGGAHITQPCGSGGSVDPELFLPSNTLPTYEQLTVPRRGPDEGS
KCNQ2 pot confirm = confirmation of rat KCNQ2 potassium channel potentiators; shares compounds with KCNQ2 pot; CHO-KCNQ2 cells, FluxOR thallium flux fluorescence; potentiation, less the hit threshold, % at 10 µM; 68% of 1,200 active; AID 2287;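 active means fluorescence ratio rising 3 SD or more over the vehicle control mean in both replicates, plus primary screen hit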;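 further: peak minus minimum thallium fluorescence divided by baseline after K/Tl stimulus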
Kir2-1 sel = tests whether KCNQ2 potentiators also affect mouse Kir2.1; shares compounds with KCNQ2 pot; HEK293 Kir2.1, FluxOR thallium flux fluorescence; activity over 3SD threshold, % at 10 µM; 2% of 1,200 active;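 active means fluorescence ratio rise of at least 3 SD above the vehicle-control mean, seen in both replicates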
KCNQ2 W236L pot = KCNQ2 potentiators acting on retigabine-insensitive rat KCNQ2 W236L mutant | current increase over 3SD of negative controls (%), hits give high values, % at 25 µM | CHO KCNQ2-W236L, automated patch clamp current | shares compounds with KCNQ2 pot | 10% of 940 active;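 active means current increase at least 3 SD of the untreated controls above them in both duplicate recordings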
Of the large screens only hits and unclear results are named; the others gave an inactive call (follow-up assays come after a bar, where shown); ! = not active in a repeat. Most compounds without a hit are left out; they make up all but 1.6% or so of the library.

O=C(NCc1ccc2c(c1)CCO2)Nc1cccc(C(F)(F)F)c1	KCNQ2 pot 7.1 | Kir21 conf inh inactive | HEK293 Tl flux inactive | CHO-K1 Tl ctr 3.1 | KCNQ1 pot spec 20 | KCNQ2 pot confirm 25 | Kir2-1 sel inactive | KCNQ2 W236L pot inactive
CCCCn1c(=O)c(CCC(=O)OCC(=O)NCc2ccc(OC)c(OC)c2)nc2ccccc21	none
O=C(CSc1ccccc1)Nc1ccccc1N1CCOCC1	none (no result: KCNQ2 pot) | Kir21 conf inh inactive | HEK293 Tl flux inactive
O=c1c2cc(Cl)ccc2nc(-c2ccc([N+](=O)[O-])cc2)n1O	KCNQ2 pot 9.67 | Kir21 conf inh inactive | HEK293 Tl flux 308.0% | CHO-K1 Tl ctr inactive | KCNQ1 pot spec inactive | KCNQ2 pot confirm 41.8 | Kir2-1 sel inactive | KCNQ2 W236L pot inactive
Cc1cc(C)n(CC(=O)N/N=C/c2cc(Br)cc([N+](=O)[O-])c2O)n1	KCNQ2 pot 6.9 | Kir21 conf inh inactive | HEK293 Tl flux 65% | CHO-K1 Tl ctr inactive | KCNQ1 pot spec inactive | KCNQ2 pot confirm 40 | Kir2-1 sel inactive | KCNQ2 W236L pot inactive
COCCN(C(=O)COC(=O)CCS(=O)(=O)c1ccccc1)c1c(N)n(Cc2ccccc2)c(=O)[nH]c1=O	none (no result: KCNQ2 pot)
CS(=O)(=O)N(CC(=O)Nc1ccccc1Br)Cc1ccccc1	none (no result: KCNQ2 pot)
COCCN=C1N[C@@H](c2ccc(Br)cc2)C(C(=O)OC)=C(C)N1Cc1ccccc1	none (no result: KCNQ2 pot) | Kir21 conf inh 32% | HEK293 Tl flux 74%
COC(=O)CSc1ccccc1C(=O)OC	none (no result: KCNQ2 pot)
Nc1ncnc(Nc2ccc(S(N)(=O)=O)cc2)n1	none
O=C(O)Cn1c(=O)c2c3c(sc2n(Cc2ccc(F)cc2)c1=O)CCCC3	none (no result: KCNQ2 pot)
CC(NC(=O)/C(C#N)=C/c1ccc([N+](=O)[O-])o1)c1ccccc1 (stereo not given)	none (no result: KCNQ2 pot) | Kir21 conf inh inactive | HEK293 Tl flux 64%
CC1(CCc2ccccc2)NC(=S)N(c2ccc(Cl)cc2)N1 (stereo not given)	none (no result: KCNQ2 pot)
Cc1ccc(C(=O)CC(=O)c2ccccc2)cc1	none
Cc1sc2nc3ccc(NCc4ccco4)nn3c(=O)c2c1C	KCNQ2 pot 6.74 | Kir21 conf inh inactive | HEK293 Tl flux inactive | CHO-K1 Tl ctr 45.6 | KCNQ1 pot spec inactive | KCNQ2 pot confirm inactive | Kir2-1 sel inactive
COc1cc(CNC(C)c2ccccc2)cc(Cl)c1OCC(=O)Nc1ccccc1 (stereo not given)	none (no result: KCNQ2 pot) | Kir21 conf inh 60% | HEK293 Tl flux inactive
COCCOC(=O)C1=C(C)NC(SCC(=O)NC(C)(C)C)=C(C#N)C1c1ccco1 (stereo not given)	none
CCCCCOc1ccc(Br)cc1CSC(=N)N	none (no result: KCNQ2 pot) | Kir21 conf inh inactive | HEK293 Tl flux inactive
Cc1snnc1C(=O)NC(=S)Nc1ccccc1	KCNQ2 pot 6 | Kir21 conf inh inactive | HEK293 Tl flux 239% | CHO-K1 Tl ctr inactive | KCNQ1 pot spec inactive | KCNQ2 pot confirm 34 | Kir2-1 sel inactive | KCNQ2 W236L pot inactive
CCOC(=O)c1c(-c2ccc(OC)cc2)csc1NC(=O)CSc1ccccc1	none (no result: KCNQ2 pot)
COc1ccc(C(=O)NCC2(N3CCCCC3)CCCCC2)cc1S(=O)(=O)N(C)C	none
CCOCc1cn(CC(=O)c2ccc([N+](=O)[O-])cc2)c(C)nc1=N	none (no result: KCNQ2 pot) | Kir21 conf inh inactive | HEK293 Tl flux inactive
C=CCn1c(SCC(=O)N2CCOCC2)nc2sc3c(c2c1=O)CCCC3	none
CC(C)(C)c1ccc(C(=O)NNC(=O)c2cccc(Br)c2)cc1	none
COc1ccc(Cl)cc1NC(=O)CCNS(=O)(=O)c1cccc2nonc12	none
CC(C)CC(=O)N1CCN(c2ccc(NC(=O)c3ccco3)cc2)CC1	none
Cc1nnc(NC(=O)c2nc(S(=O)(=O)Cc3ccccc3C)ncc2Cl)s1	KCNQ2 pot 12 | Kir21 conf inh inactive | HEK293 Tl flux inactive | CHO-K1 Tl ctr inactive | KCNQ1 pot spec 62 | KCNQ2 pot confirm 77 | Kir2-1 sel inactive | KCNQ2 W236L pot 35%
Cc1onc(-c2ccccc2)c1C(=O)Nc1nnc(CC(C)C)s1	none
O=C(Nc1ncc([N+](=O)[O-])s1)c1cccs1	KCNQ2 pot 7.7! | Kir21 conf inh inactive | HEK293 Tl flux inactive | CHO-K1 Tl ctr 3.5 | KCNQ1 pot spec inactive | KCNQ2 pot confirm inactive | Kir2-1 sel inactive
Cc1ccc(SCC(=O)Nc2ccccc2N2CCOCC2)cc1	none (no result: KCNQ2 pot) | Kir21 conf inh 48% | HEK293 Tl flux inactive
O=C(CNCC1CCCCC1)Nc1ccc(OC(F)(F)F)cc1	KCNQ2 pot 15 | Kir21 conf inh inactive | HEK293 Tl flux inactive | CHO-K1 Tl ctr 0.6 | KCNQ1 pot spec inactive | KCNQ2 pot confirm 35 | Kir2-1 sel inactive | KCNQ2 W236L pot inactive
O=C(CSc1ccc(F)cc1)Nc1ccccc1N1CCOCC1	none (no result: KCNQ2 pot) | Kir21 conf inh 38% | HEK293 Tl flux inactive
COc1cc2c(cc1OC)C(c1ccc(-c3ccc(Cl)cc3Cl)o1)=NCC2	none (no result: KCNQ2 pot)
COc1cc2c(cc1OC)C(c1ccc(-c3cc(Cl)ccc3Cl)o1)=NCC2	none (no result: KCNQ2 pot)
COc1ccc(CNC(=O)c2ccc[nH]2)cc1Cl	none
COc1ccc(-n2cc([N+](=O)[O-])c(=O)c3ccc(Cl)cc32)cc1	none (no result: KCNQ2 pot)
Cc1cccc(/C=C2\Sc3ccc(C(=O)N4CCCCC4)cc3N(C)C2=O)c1	none (no result: KCNQ2 pot)
O=C(Nc1cccc(F)c1)N1CCCC(CNS(=O)(=O)Cc2ccccc2)C1 (stereo not given)	none
COc1ccc(C(CNC(=O)c2oc3cc(C)c(C)cc3c2C)N2CCCCC2)cc1 (stereo not given)	none (no result: KCNQ2 pot)
C/C=C/c1ccc(OCCOc2cc(C=O)ccc2OC)c(OC)c1	none
Cc1nn2c(N3CCOCC3)cc(C(C)C)nc2c1-c1ccccc1	none (no result: KCNQ2 pot)
Cc1cccc(OCC(=O)NNC(=O)C2CCN(c3ncnc4sc(C)c(C)c34)CC2)c1	none (no result: KCNQ2 pot)
COc1ccc(Cn2nnnc2C(c2cc3cccc(C)c3[nH]c2=O)N2CCOCC2)cc1 (stereo not given)	none (no result: KCNQ2 pot)
O=C(NC(=S)Nc1ccccc1)c1ccc(Br)o1	KCNQ2 pot 8.2 | Kir21 conf inh inactive | HEK293 Tl flux 162% | CHO-K1 Tl ctr 130 | KCNQ1 pot spec inactive | KCNQ2 pot confirm 35 | Kir2-1 sel inactive | KCNQ2 W236L pot inactive
CCCCOCCCNc1ncnc2c1[nH]c1ccccc12	none (no result: KCNQ2 pot) | Kir21 conf inh 44% | HEK293 Tl flux inactive
COc1ccc(S(=O)(=O)Nc2cc(S(=O)(=O)c3ccccc3)c(O)cc2C)cc1	none
CCC(=O)N1N=C(c2ccc(Cl)cc2)CC1c1ccco1 (stereo not given)	none (no result: KCNQ2 pot)
Cn1c(SC/C=C/c2ccccc2)nnc1-c1cccs1	none (no result: KCNQ2 pot)
